experiment: KCC2 and NKCC1 inhibition by rubidium flux, cell-based, NKCC1 counter-screen (AID 1734); settings: KCC2-expressing cells, NKCC1 counter-screen, at 5 µM

Going from `O=C(CN1C(=O)NC2(CCCC2)C1=O)Nc1nc(-c2ccc(F)cc2)cs1` to `Cc1csc(NC(=O)CSc2ccc(-c3ccccc3)nn2)n1`, the inhibition falls from 39.2% to 12.9%.

First: O=C(Cn1cnc2c(nnn2Cc2ccccc2)c1=O)N1CCCc2ccccc21
Second: O=C(Cn1cnc2c(nnn2Cc2ccccc2)c1=O)c1ccc(Cl)cc1
The inhibition of the first is lower: 23.4% for the first, 25.1% for the second.

First: CC1Cc2ccccc2N1C(=O)c1ccc(N2CCCC2)c([N+](=O)[O-])c1 (configuration not stated)
Second: O=C(OCC(=O)N1CCN(C(=O)c2ccco2)CC1)c1sc2ccccc2c1Cl
The inhibition of the first is lower: 22.9% for the first, 33.3% for the second.

Going from `CCOc1ccc(N2C(=O)C3Sc4[nH]c(=O)sc4C(/C=C/c4ccccc4)C3C2=O)cc1` (configuration not stated) to `CCOc1ccc(Nc2n[nH]c(=S)s2)cc1`, the inhibition falls from 67.4% to 44.9%.

Going from `O=C(Nc1ccc(S(=O)(=O)NCc2ccccc2)cc1)c1ccccc1[N+](=O)[O-]` to `O=S(=O)(NCc1ccccc1)c1ccc(Cl)c(S(=O)(=O)NCc2ccccc2)c1`, the inhibition falls from 24.2% to 13.5%.

Going from `Cc1ccc(-c2ccc(S(=O)(=O)NCC3CCCO3)cc2)cc1` (configuration not stated) to `O=C(NCC1CCCN(C(=O)c2cccnc2)C1)c1ccc(-c2ccccc2)cc1` (configuration not stated), the inhibition rises from 21.8% to 31.2%.

Going from `Cc1ccc(Nc2nnc(SCC(=O)c3cc4ccccc4o3)s2)cc1C` to `Cc1cnc(NC(=O)CSc2nnc(Cc3ccccc3)o2)s1`, the inhibition falls from 46.3% to 9.9%.

Going from `CN(Cc1ccccc1)S(=O)(=O)c1ccc(Cl)c(C(=O)NCCc2ccccn2)c1` to `O=C(CCS(=O)(=O)Cc1ccccc1)Nc1nc2c(s1)CCCC2`, the inhibition falls from 44.4% to 35.8%.

Work on `CCCn1c(N)c(C(=O)CSc2nnc(Cc3ccccc3)o2)c(=O)n(C)c1=O` yielded an inhibition of 15.4%.

From PubChem BioAssay AID1734 (Vanderbilt High Throughput Screening Facility, 2009)
